The results in this text go back to PubChem BioAssay (NCATS).

Records with an inconclusive call do not appear. Unmarked numbers belong to inactive results. Activity calls are given as the source filed them. Calls follow the shape of the dose curve; as a rule, active = well fitted cell-killing curve with a large enough effect; inconclusive = small, poorly fitted or top-dose-only effect, or effect the other way; inactive = no such curve, though single readings can be large or run the other way.
Potency is read from the fitted curve at half-maximal effect.

The nature of the assay: Quantitative High-Throughput drug screen in 47 multiple myeloma cell lines against the NCATS MIPE library collection: VP6_DJ cell viability assay (AID 1919867). Also: nearly all actives have a fitted effect of over 40% in size. As to conditions: ATP luminescence, 48 h; series mostly up to 45.8 µM; viability (% of DMSO): at the top concentration. The text has this:
PI: Beverly A. Mock Ph.D.
Laboratory of Cancer Biology and Genetics,
Center for Cancer Research, National Cancer Institute,
National Institute of Health, Bethesda, Maryland
Drug resistance and disease progression are common in multiple myeloma (MM) patients, underscoring the need for new therapeutic combinations. […] We hypothesized that effective combinations would reduce MYC expression and enhance p16 activity. […] These preclinical data identify potentially useful drug combinations for evaluation in drug-resistant MM and reveal potential mechanisms of combined drug sensitivity.
Described herein is the primary MIPE qHTS used to cherrypick compounds. Validated compounds were then further tested for potential synergistic activiy.
[1] Peat TJ, Gaikwad SM, Dubois W, Gyabaah-Kessie N, Zhang S, Gorjifard S, Phyo Z, Andres M, Hughitt VK, Simpson RM, Miller MA, Girvin AT, Taylor A, Williams D, D'Antonio N, Zhang Y, Rajagopalan A, Flietner E, Wilson K, Zhang X, Shinn P, Klumpp-Thomas C, McKnight C, Itkin Z, Chen L, Kazandijian D, Zhang J, Michalowski AM, Simmons JK, Keats J, Thomas CJ, Mock BA. Drug combinations identified by high-throughput screening promote cell cycle transition and upregulate Smad pathways in myeloma. Cancer Lett. 2023 Aug 1;568:216284. doi: 10.1016/j.canlet.2023.216284. Epub 2023 Jun 24. PMID: 37356470; PMCID: PMC10408729.
SEQUENCE No. (e.g., 1, 2, 3, etc.); […] (e.g., Cells, Incubation, Reagent, etc.); VALUE and DESCRIPTION.
1; Cells; 5 uL; white, solid bottom 1536-well Greiner assay plate.
2; Compounds; 23 nL; Kalypsis pin tool (Wako USA) equipped with a 1536-well pin head to transfer to the assay plates.
3; Incubation; 48 hours; 37C incubation.
4; Reagent;5uL; CellTiter Glo (Promega).
5; Detector; 425V; Luminescence; Viewlux PerkinElmer.
NOTES (numbers refer to Sequence numbers above)
1. The cell-based screening methods employed in this study were like those previously published. Briefly, the corresponding myeloma cell lines were screened in 1,536-well plates with 500 cells, 5-uL per well for inhibition of cell viability (assessed by measuring ATP levels with CellTiterGlo).
2. NCATS MIPE 4.0 library of approved and investigational drugs were added using the Kalypsis pin tool. Wells treated with DMSO only for 100% viability and media only for 0% viability were used as controls.
3. The assay plates were covered and incubated for 48 hours in a 37C, 5% CO2 incubator with controlled humidity.
4. After 48 hours, CellTilter-GloTM luminescent substrate mix (Promega) reagent was added to the assay plate and plates we incubated for 5 min at room temperature.
5. Signal was measured as median relative luminescence units on a ViewLux (PerkinElmer) multiplate reader.
[1] Heske CM, Davis MI, Baumgart JT, Wilson K, Gormally MV, Chen L, Zhang X, Ceribelli M, Duveau DY, Guha R, Ferrer M, Arnaldez FI, Ji J, Tran HL, Zhang Y, Mendoza A, Helman LJ, Thomas CJ. Matrix Screen Identifies Synergistic Combination of PARP Inhibitors and Nicotinamide Phosphoribosyltransferase (NAMPT) Inhibitors in Ewing Sarcoma. Clin Cancer Res. 2017 Dec 1;23(23):7301-7311. doi: 10.1158/1078-0432.CCR-17-1121. Epub 2017 Sep 12. PMID: 28899971; PMCID: PMC6636827.
As to `N#CC(c1ccnc(NCCc2cccnc2)n1)c1nc2ccccc2s1` (stereo not given), the Potency is 10.5 µM (active). Same read-out and setting: next, `O=S(=O)(O)c1ccc2cc(N=Nc3cc(S(=O)(=O)O)c4cccnc4c3O)ccc2c1`: 16.6 µM (active). The same measure, in the same setting: next, `O=C(CCCN1CCN(c2ccc(F)cc2)CC1)NC1c2ccccc2CSc2ccccc21` (stereo not given): 7.43 µM (active). Still for that read-out and setting: the value for `CN1C(=O)C(Cc2c[nH]c3ccccc23)NC1=S` (stereo not given) was 7.43 µM (active); that for `NC(N)=Nc1nc(CSCCC(N)=NS(N)(=O)=O)cs1` was 5.26 µM (active). For `CN(C)CCOc1ccc(C(=C(CCCl)c2ccccc2)c2ccccc2)cc1`, the “viability (% of DMSO)” value was 138%. With `CC(C)CNc1ccnc(NCc2csc(-c3ccccc3)n2)n1`, the Potency is 5.26 µM (active). Regarding `CC(=O)N1CCN(c2ccc(OCc3nn(C)c(C)c3-c3cccc4c(CCCOc5cc(C)c(Cl)c(C)c5)c(C(=O)O)n(Cc5cccnc5)c34)cc2)CC1`, the Potency was 10.5 µM (active). Same read-out and setting: next, `C[C@@H]1CC=CC=CC=CC=C[C@@H](O[C@@H]2O[C@H](C)[C@@H](O)[C@H](N)[C@H]2O)C[C@@H]2O[C@](O)(C[C@@H](O)C[C@@H]3O[C@@H]3C=CC(=O)O1)C[C@H](O)[C@@H]2C(=O)O`: 10.5 µM (active).

For the compound `CC(=O)Nc1cccc(-n2c(=O)n(C3CC3)c(=O)c3c(Nc4ccc(I)cc4F)n(C)c(=O)c(C)c32)c1`, the “viability (% of DMSO)” value is 102%. For `CCC(=O)OCC(=O)[C@@]1(OC(=O)CC)[C@@H](C)C[C@@H]2[C@H]3CCC4=CC(=O)C=C[C@]4(C)[C@@]3(F)[C@@H](O)C[C@@]21C`, the Potency was 11.8 µM (active). Regarding `CN1CCN2c3ncccc3Cc3ccccc3C2C1` (stereo not given), the “viability (% of DMSO)” value was 118%.

`C#C[C@]1(O)CC[C@H]2[C@H]3CCc4cc(OC)ccc4[C@H]3CC[C@@]21C`: the Potency is 16.6 µM (active). As for `CC(C)(C)c1nc(-c2cccc(NS(=O)(=O)c3c(F)cccc3F)c2F)c(-c2ccnc(N)n2)s1`, the Potency is 2.96 µM (active).

Turning to `COc1cc([C@H]2Oc3cc([C@H]4Oc5cc(O)cc(O)c5C(=O)[C@H]4O)ccc3O[C@H]2CO)ccc1O`, the Potency was 11.8 µM (active).

`O=C(c1ccc(F)c(F)c1Nc1ccc(I)cc1F)N1CC(O)([C@H]2CCCCN2)C1`: the Potency was 9.35 µM (active).

As for `N[C@@H](CC(=O)N1CCn2c(nnc2C(F)(F)F)C1)Cc1cc(F)c(F)cc1F`, the “viability (% of DMSO)” value was 145%. On to `COc1ccc2nc3cc(Cl)ccc3c(Nc3cc(CN4CCCC4)c(O)c(CN4CCCC4)c3)c2n1`, for which the Potency is 9.35 µM (active). On to `C[C@@]1(C(=O)Nc2ccc(F)nc2)CCCN1c1nc(Nc2cc(C3CC3)[nH]n2)c2cccn2n1`, for which the Potency was 0.0372 µM (active). The same measure, in the same setting: the value for `O=c1[nH]nc(OCCCc2ccc(Cl)cc2)c(NCc2cccnc2)c1Br` was 9.35 µM (active).

As for `O=C(O)C1=CO[C@@H](O[C@@H]2O[C@H](CO)[C@H](O)[C@H](O)[C@H]2O)[C@@H]2C(CO)=CC[C@H]12`, the “viability (% of DMSO)” value was 138%. Same read-out and setting: next, `CN1CC(=O)NC1=NC(=O)Nc1cccc(Cl)c1`: 129%. Consider `NCc1c[nH]c(=S)n1[C@H]1CCc2c(F)cc(F)cc2C1`, for which the Potency was 3.32 µM (active). With `Cc1cnc(CNC(=O)c2c(=O)c3ccc(N4CCCN(C)CC4)nc3n3c2sc2ccccc23)cn1`, the “viability (% of DMSO)” value was 110% [at 23.2 µM]. With `CCNC(=O)Nc1ccc(Oc2ncnc(N)c2C=NOC)cc1Cl`, the Potency is 3.72 µM (active).

Take `C[C@H](CCC(=O)O)[C@H]1CC[C@H]2[C@H]3[C@@H](CC[C@]12C)[C@@]1(C)CC[C@@H](O)C[C@H]1C[C@@H]3O`: the Potency was 20.9 µM (active). Regarding `CN(C)c1ccccc1CN1CCCN(Cc2ccccc2N(C)C)C1c1ccncc1`, the Potency was 18.7 µM (active).

Consider `CN(C)c1ccc(-c2nc3ncc(Cl)c(N4CCN(CC(=O)Nc5nccs5)CC4)c3[nH]2)cc1`, for which the “viability (% of DMSO)” value was 117%.

Turning to `CC1CNc2c(cccc2S(=O)(=O)N[C@@H](CCCN=C(N)N)C(=O)N2CC[C@@H](C)C[C@@H]2C(=O)O)C1` (stereo not given in full), the “viability (% of DMSO)” value is 144%. For `CN[C@@H]1[C@@H](O)[C@@H](O[C@@H]2[C@@H](O)[C@H](O[C@H]3O[C@H](CN)[C@@H](O)[C@H](O)[C@@H]3O)[C@@H](N)C[C@@H]2NC(=O)[C@@H](O)CN)OC[C@]1(C)O`, the “viability (% of DMSO)” value was 131%. Same read-out and setting: the value for `COc1cc(CNC(=O)CCCCC=CC(C)C)ccc1O` was 108%. In the case of `CC(=O)O[C@]1(C(C)=O)CC[C@H]2[C@@H]3C=C(Cl)C4=CC(=O)[C@@H]5C[C@H]5[C@]4(C)[C@@H]3CC[C@@]21C`, the Potency was 7.43 µM (active).

Turning to `CN(C)CCOc1ccc(-c2nc(-c3ccc4c(c3)CCC4=NO)c(-c3ccncc3)[nH]2)cc1`, the Potency is 18.7 µM (active). The same measure, in the same setting: the value for `COc1cc2ncnc(Nc3cc(Br)c(O)c(Br)c3)c2cc1OC` was 0.0148 µM (active).

For `CC1(C)[C@H]2CC[C@]3(C)[C@@H](C(=O)C=C4[C@@H]5C[C@@](C)(C(=O)O)CC[C@]5(C)CC[C@]43C)[C@@]2(C)CC[C@@H]1O`, the “viability (% of DMSO)” value is 139%. The same measure, in the same setting: next, `O=c1[nH]c(=O)n([C@H]2C[C@@H](O)[C@@H](CO)O2)cc1I`: 99.9%. On to `CC[C@H](CC#N)OC(=O)N[C@@H](C)c1cccc(NC(=O)Nc2ccc(-c3cnco3)c(OC)c2)c1`, for which the Potency was 1.32 µM (active).

In the case of `COc1ccc(-c2cc3nccn3c(Nc3ncccc3C(N)=O)n2)cc1OC`, the Potency is 0.935 µM (active). The same measure, in the same setting: the value for `CC[C@H](NC(=O)[C@H](C)NC)C(=O)N1C[C@@H](O)C[C@H]1Cc1c(-c2[nH]c3cc(F)ccc3c2C[C@H]2C[C@H](O)CN2C(=O)[C@H](CC)NC(=O)[C@H](C)NC)[nH]c2cc(F)ccc12` was 3.72 µM (active); that for `C[C@@H]1O[C@@H](O[C@H]2CC[C@@]3(C)[C@H](CC[C@@H]4[C@H]3C[C@@H](O)[C@]3(C)[C@@H](C5=CC(=O)OC5)CC[C@]43O)C2)C[C@H](O)[C@@H]1O[C@H]1C[C@H](O)[C@H](O[C@H]2C[C@H](O)[C@@H](O)[C@@H](C)O2)[C@H](C)O1` (stereo in doubt) was 0.136 µM (active).
